The whole screen tested about 5,500 compounds, of which about 2,000 (36%) were called active. Inconclusive results (about 18%) are left out. This is one part of the list. A number with no mark means an inactive call. Rule as the data show it: active = normalized growth mostly below about 0.91 (no sharp cut-off); inconclusive = no clear call, values can overlap the other calls; inactive = mostly above about 0.92.
Assay: chemical genetic growth profiling, strain panel (AID 1159580);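 also: tested at 20 µM; growth read once vehicle control cultures reached saturation at 30 °C; 1 = growth at the plate median or of vehicle wells; lower values mean less growth of the strain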
Settings: S. cerevisiae deletion strains, growth OD
[1] = locus YAL040C, strain CLN3, active compounds read low
[2] = locus YCL061C, strain MRC1 (second series), active compounds read low
[3] = locus YDR363W, strain ESC2, active compounds read low
[4] = locus YER002W, strain NOP16, active compounds read low
[5] = locus YGR078C, strain PAC10, active compounds read low
[6] = locus YGR229C, strain SMI1, active compounds read low
[7] = locus YMR307W, strain GAS1, active compounds read low
[8] = locus YNL175C, strain NOP13, active compounds read low
[9] = locus YNL197C, strain WHI3, active compounds read low
[10] = locus YNL224C, strain SQS1, active compounds read low
[11] = locus YOR083W, strain WHI5 (second series), active compounds read low
[12] = locus YPL241C, strain CIN2, active compounds read low
[13] = locus YJR075W, strain HOC1, active compounds read low
[14] = locus YNL153C, strain GIM3, active compounds read low
[15] = locus YDR150W, strain NUM1, active compounds read low
[16] = locus YNL128W, strain TEP1, active compounds read low

O=c1[nH]c2ccccc2n1CCCN1CCC(n2c(=O)[nH]c3cc(Cl)ccc32)CC1
normalized growth (locus YAL013W, strain DEP1, active compounds read low): 0.982 | normalized growth (locus YAL021C, strain ccr4, active compounds read low): 0.982 | normalized growth (locus YAL026C, strain drs2, active compounds read low): 1.01 | normalized growth (locus YAL030W, strain snc1, active compounds read low): 0.991 | normalized growth [1]: 1 | normalized growth (locus YBL061C, strain skt5, active compounds read low): 0.981 | normalized growth (locus YBR009C, strain hhf1, active compounds read low): 0.967 | normalized growth (locus YBR023C, strain chs3, active compounds read low): 0.982 | normalized growth (locus YBR171W, strain sec66, active compounds read low): 0.979 | normalized growth (locus YBR231C, strain swc5, active compounds read low): 0.945 | normalized growth (locus YBR279W, strain paf1, active compounds read low): 0.992 | normalized growth (locus YCL011C, strain gbp2, active compounds read low): 0.987 | normalized growth (locus YCL016C, strain dcc1, active compounds read low): 0.989 | normalized growth [2]: 1.01 | normalized growth (locus YCL069W, strain vba3, active compounds read low): 0.978 | normalized growth (locus YCR088W, strain abp1, active compounds read low): 0.983 | normalized growth (locus YDL005C, strain med2, active compounds read low): 0.971 | normalized growth (locus YDL040C, strain nat1, active compounds read low): 0.959 | normalized growth (locus YDR001C, strain nth1, active compounds read low): 0.969 | normalized growth (locus YDR069C, strain doa4, active compounds read low): 0.971 | normalized growth (locus YDR137W, strain rgp1, active compounds read low): 1.05 | normalized growth (locus YDR159W, strain sac3, active compounds read low): 0.956 | normalized growth (locus YDR195W, strain ref2): 0.979 | normalized growth (locus YDR297W, strain sur2, active compounds read low): 0.984 | normalized growth (locus YDR334W, strain swr1, active compounds read low): 0.976 | normalized growth (locus YDR335W, strain msn5, active compounds read low): 0.961 | normalized growth [3]: 1 | normalized growth (locus YDR392W, strain spt3, active compounds read low): 0.942 | normalized growth (locus YEL003W, strain gim4, active compounds read low): 0.976 | normalized growth (locus YEL037C, strain rad23, active compounds read low): 0.974 | normalized growth (locus YEL061C, strain CIN8 (second series), active compounds read low): 0.98 | normalized growth [4]: 0.997 | normalized growth (locus YER015W, strain faa2, active compounds read low): 0.976 | normalized growth (locus YER016W, strain bim1, active compounds read low): 1 | normalized growth (locus YER111C, strain swi4, active compounds read low): 0.976 | normalized growth (locus YER155C, strain BEM2 (second series), active compounds read low): 0.863 (active) | normalized growth (locus YFR010W, strain ubp6, active compounds read low): 0.951 | normalized growth (locus YGL167C, strain pmr1, active compounds read low): 0.964 | normalized growth (locus YGL173C, strain kem1, active compounds read low): 0.964 | normalized growth (locus YGL227W, strain vid30, active compounds read low): 0.972 | normalized growth (locus YGL240W, strain doc1, active compounds read low): 0.927 | normalized growth (locus YGL253W, strain hxk2, active compounds read low): 1.01 | normalized growth [5]: 1.01 | normalized growth [6]: 1.01 | normalized growth (locus YHR013C, strain ard1, active compounds read low): 0.965 | normalized growth (locus YHR027C, strain rpn1, active compounds read low): 0.997 | normalized growth (locus YHR030C, strain SLT2, active compounds read low): 1.02 | normalized growth (locus YHR079C, strain IRE1, active compounds read low): 0.994 | normalized growth (locus YHR142W, strain chs7, active compounds read low): 0.981 | normalized growth (locus YJL092W, strain hpr5, active compounds read low): 0.965 | normalized growth (locus YJL095W, strain BCK1 (second series), active compounds read low): 0.982 | normalized growth (locus YJL095W, strain BCK1, active compounds read low): 0.997 | normalized growth (locus YJL115W, strain asf1, active compounds read low): 0.994 | normalized growth (locus YJL129C, strain trk1, active compounds read low): 0.916 | normalized growth (locus YJL154C, strain vps35, active compounds read low): 0.958 | normalized growth (locus YJL164C, strain tpk1, active compounds read low): 0.997 | normalized growth (locus YJL166W, strain qcr8, active compounds read low): 0.929 | normalized growth (locus YJL187C, strain SWE1, active compounds read low): 0.978 | normalized growth (locus YJR066W, strain TOR1, active compounds read low): 0.932 | normalized growth (locus YKL160W, strain elf1, active compounds read low): 0.964 | normalized growth (locus YKR026C, strain gcn3, active compounds read low): 0.982 | normalized growth (locus YKR091W, strain srl3, active compounds read low): 0.984 | normalized growth (locus YLL001W, strain dnm1, active compounds read low): 0.917 | normalized growth (locus YLL026W, active compounds read low): 0.969 | normalized growth (locus YLL041C, strain sdh2, active compounds read low): 0.988 | normalized growth (locus YLR027C, strain aat2, active compounds read low): 0.972 | normalized growth (locus YLR113W, strain HOG1, active compounds read low): 1 | normalized growth (locus YLR221C, strain rsa3, active compounds read low): 1.01 | normalized growth (locus YLR258W, strain gsy2, active compounds read low): 0.998 | normalized growth (locus YLR262C, strain YPT6 (second series), active compounds read low): 0.999 | normalized growth (locus YLR320W, strain mms22, active compounds read low): 1 | normalized growth (locus YLR342W, strain FKS1, active compounds read low): 0.933 | normalized growth (locus YLR357W, strain rsc2, active compounds read low): 0.937 | normalized growth (locus YLR370C, strain arc18, active compounds read low): 0.966 | normalized growth (locus YLR384C, strain iki3, active compounds read low): 0.978 | normalized growth (locus YML120C, strain ndi1, active compounds read low): 0.962 | normalized growth (locus YMR058W, strain fet3, active compounds read low): 0.959 | normalized growth (locus YMR125W, strain sto1, active compounds read low): 1.02 | normalized growth (locus YMR129W, active compounds read low): 0.982 | normalized growth (locus YMR205C, strain PFK2, active compounds read low): 0.978 | normalized growth (locus YMR231W, strain pep5, active compounds read low): 0.977 | normalized growth [7]: 0.992 | normalized growth (locus YNL071W, strain lat1, active compounds read low): 0.989 | normalized growth [8]: 1.01 | normalized growth (locus YNL183C, strain NPR1, active compounds read low): 0.955 | normalized growth [9]: 1.02 | normalized growth (locus YNL209W, strain ssb2, active compounds read low): 0.992 | normalized growth [10]: 1 | normalized growth (locus YNL248C, strain rpa49, active compounds read low): 0.996 | normalized growth (locus YNL322C, strain KRE1 (second series), active compounds read low): 0.975 | normalized growth (locus YNR049C, strain mso1, active compounds read low): 0.983 | normalized growth (locus YOR001W, strain rrp6, active compounds read low): 0.952 | normalized growth (locus YOR070C, strain gyp1, active compounds read low): 0.991 | normalized growth (locus YOR080W, strain dia2, active compounds read low): 0.96 | normalized growth [11]: 0.926 | normalized growth (locus YOR083W, strain WHI5, active compounds read low): 0.911 | normalized growth (locus YOR106W, strain vam3, active compounds read low): 0.927 | normalized growth (locus YOR231W, strain MKK1, active compounds read low): 1.01 | normalized growth (locus YOR265W, strain rbl2, active compounds read low): 0.986 | normalized growth (locus YOR270C, strain vph1, active compounds read low): 0.936 | normalized growth (locus YOR290C, strain snf2, active compounds read low): 0.988 | normalized growth (locus YPL051W, strain arl3, active compounds read low): 0.971 | normalized growth (locus YPL078C, strain atp4, active compounds read low): 0.926 | normalized growth (locus YPL106C, strain sse1, active compounds read low): 0.998 | normalized growth (locus YPL240C, strain hsp82, active compounds read low): 0.997 | normalized growth [12]: 1.01 | normalized growth (locus YPL256C, strain CLN2, active compounds read low): 0.995

CCCCN1CCC(n2c(=O)[nH]c3ccccc32)CC1
normalized growth [1]: 1.01 | normalized growth [2]: 1.01 | normalized growth [3]: 1.02 | normalized growth [4]: 0.994 | normalized growth [6]: 1.01 | normalized growth [13]: 1.02 | normalized growth (locus YMR263W, strain SAP30, active compounds read low): 1 | normalized growth [14]: 0.952 | normalized growth [8]: 1.01 | normalized growth [9]: 1.03 | normalized growth [10]: 0.988 | normalized growth [11]: 1.01

O=c1[nH]c2ccccc2n1CCCN1CCN(C(c2ccccc2)c2ccccc2)CC1
normalized growth [1]: 1.02 | normalized growth [2]: 1 | normalized growth [15]: 1.01 | normalized growth [3]: 1.01 | normalized growth [4]: 1.07 | normalized growth [5]: 1.02 | normalized growth [13]: 1 | normalized growth [7]: 1.03 | normalized growth [16]: 1.19 [resistant] (active) | normalized growth [8]: 1.04 | normalized growth [9]: 1.04 | normalized growth [10]: 1.04 | normalized growth (locus YNL322C, strain KRE1, active compounds read low): 1.01 | normalized growth [11]: 0.92 | normalized growth (locus YPL055C, strain LGE1, active compounds read low): 1.02 | normalized growth [12]: 1

O=C(OC1CCN(CCCl)CC1)C(c1ccccc1)c1ccccc1
normalized growth [1]: 0.993 | normalized growth [2]: 0.988 | normalized growth [15]: 0.986 | normalized growth [3]: 0.986 | normalized growth [4]: 1 | normalized growth [5]: 0.994 | normalized growth [13]: 0.995 | normalized growth [16]: 0.997 | normalized growth [14]: 0.969 | normalized growth [8]: 1.01 | normalized growth [9]: 1.03 | normalized growth [10]: 0.99 | normalized growth [11]: 0.996 | normalized growth [12]: 0.99
